Source: the supplement of paper PMC8047044
“And” between values parts separate entries of the source, which are not always exact repeats. Equal values may be shown once.

Assays:
Neuro-2a [1] = experiment: neurite formation score, plate-normalized to DMSO control mean 5.04 (score (0-8 scale)); higher = more or longer neurites; settings: 1 µM
Procedure: (§1)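 Neuro-2a mouse neuroblastoma cells in PLL-coated 96-well plates were pre-treated for 1 h in DMEM(+) with each kinase inhibitor at 1 µM, then switched to serum-free DMEM(-) with inhibitor to induce neurite outgrowth and fixed about 2-3 h later. Three blinded observers scored neurite formation from 0 (no neurites) to 8 (long neurites on almost all cells).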

Neuro-2a [2] = experiment: as above; settings: 0.1 µM
Procedure: as §1, with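 “at 0.1” for “at 1”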

| Structure (SMILES) | neurite formation score (Neuro-2a [1]) | neurite formation score (Neuro-2a [2]) |
| --- | --- | --- |
| FC(F)(F)c1ccc(CNc2ccc(Cc3c[nH]c4ncc(Cl)cc34)cn2)cn1 [Pexidartinib (PLX3397)] | 4.54 | 5.42 |
| C#Cc1cccc(Nc2ncnc3cc(OC)c(OCCCCCCC(=O)NO)cc23)c1 | 4.36 |  |
| COc1cc(OC)c(/C=C/S(=O)(=O)Cc2ccc(OC)c(NCC(=O)O)c2)c(OC)c1 | 0.908 |  |
| Cc1cc2c(F)c(Oc3ncnn4cc(OC[C@@H](C)OC(=O)[C@H](C)N)c(C)c34)ccc2[nH]1 | 3.57 |  |
| CNC(=O)c1c(F)cccc1Nc1nc(Nc2cc3c(cc2OC)CCN3C(=O)CN(C)C)nc2[nH]ccc12 | 4.96 | 4.58 |
| O=C(Nc1cc(C(F)(F)F)cc(C(F)(F)F)c1)c1cc(Cl)ccc1O | 2.8 | 4.76 |
| FC(F)(F)c1ccc(CNc2ccc(Cc3c[nH]c4ncccc34)cn2)cc1 | 3.54 | 5.08 |
| Cc1[nH]c(/C=C2\C(=O)Nc3ccccc32)c(C)c1CCC(=O)O [TSU-68 (SU6668,Orantinib)] | 4.57 | 4.54 |
| CCc1cncnc1N1CCN(Cc2nc3ccc(C(F)(F)F)cc3[nH]2)CC1 | 4.54 |  |
| O=C(NCCCNc1nc(Nc2cccc(NC(=O)N3CCCC3)c2)ncc1I)c1cccs1 | 5.24 | 4.54 |
| CCN(CC)CCNC(=O)c1c(C)[nH]c(/C=C2\C(=O)Nc3ccc(F)cc32)c1C [Sunitinib malate] | 5.57 | 5.21 |
| Cn1cc(/C=C2\C(=O)Nc3cccnc32)c2ccccc21 | 4.54 | 4.08 |
| CN(C)Cc1cccc(N=C(c2ccccc2)c2c(O)[nH]c3cc(C(=O)N(C)C)ccc23)c1 | 4.9 | 5.54 |
| Cc1ccc(F)c(NC(=O)Nc2ccc(-c3cccc4[nH]nc(N)c34)cc2)c1 [Linifanib (ABT-869)] | 3.14 | 3.76 |
| Cc1ccc(S(=O)(=O)/C=C/C#N)cc1 | 5.14 | 2.42 |
| O=c1cc(N2CCOCC2)oc2c1ccc1ccccc12 | 4.8 | 4.42 |
| O=C(c1ccc(F)c(F)c1Nc1ccc(I)cc1F)N1CC(O)([C@@H]2CCCCN2)C1 [Cobimetinib] | 3.24 | 4.71 |
| C=CC(=O)Nc1cc(Nc2nccc(-c3cn(C)c4ccccc34)n2)c(OC)cc1N(C)CCN(C)C | 5.14 | 3.76 |
| Cc1cc(NC(=O)c2cccc(NC(=O)/C=C/CN(C)C)c2)ccc1Nc1nccc(-c2cccnc2)n1 | 5.36 | 4.58 |
| Cc1cc(Nc2nc(N[C@@H](C)c3ncc(F)cn3)ncc2Cl)[nH]n1 | 3.8 | 3.09 |
| CN1CCC(CNc2ccc3ncc(-c4cccc(OC(F)(F)F)c4)n3n2)CC1 [SGI-1776 free base] | 5.69 | 5.25 |
| C=CC(=O)Nc1cc2c(Nc3ccc(F)c(Cl)c3)ncnc2cc1OCCCN1CCOCC1 [Canertinib (CI-1033)] | 4.57 | 4.71 |
| CCN1CCN(Cc2ccc(-c3cc4c(N[C@H](C)c5ccccc5)ncnc4[nH]3)cc2)CC1 | 2.57 |  |
| COc1cc(Nc2ncc(F)c(Nc3ccc4c(n3)NC(=O)C(C)(C)O4)n2)cc(OC)c1OC [R406 (free base)] | 3.9 | 5.21 |
| CCS(=O)(=O)N1CCN(c2ccc(Nc3ncc(C(N)=O)c(NC4CC4)n3)cc2)CC1 | 4.54 | 5.08 |

| Structure (SMILES) | neurite formation score (Neuro-2a [1]) | neurite formation score (Neuro-2a [2]) |
| --- | --- | --- |
| COc1cc2ncnc(Nc3ccc(O)c(Br)c3)c2cc1OC | 4.47 | 5.09 |
| Cn1cc(-c2ccc3nnc(C(F)(F)c4ccc5ncccc5c4)n3n2)cn1 | 4.02 | 4.25 |
| Cn1cnc2c(F)c(Nc3ccc(Br)cc3Cl)c(C(=O)NOCCO)cc21 [AZD6244 (Selumetinib)] | 4.24 | 5.54 |
| O=C(/C=C/c1ccc2ccccc2n1)c1ccncc1 | 5.21 | 3.08 |
| CN(C)C/C=C/C(=O)Nc1cc2c(Nc3ccc(F)c(Cl)c3)ncnc2cc1O[C@H]1CCOC1 [Afatinib dimaleate] | 4.91 | 4.38 |
| OCCn1cc(-c2cnc3nnn(Cc4ccc5ncccc5c4)c3n2)cn1 | 5.02 | 3.25 |
| Cc1cnc(Nc2ccc(N3CCN(C)CC3)cc2)nc1Nc1cccc(S(=O)(=O)NC(C)(C)C)c1 | 2.36 |  |
| CCCCCCCCCCCCCCCCOP(=O)([O-])OCC[N+](C)(C)C [Miltefosine] | 5.63 | 2.58 |
| O=C(NC[C@H](O)CO)c1ccncc1Nc1ccc(I)cc1F | 3.9 |  |
| O=C(NOCC(O)CO)c1cc(Br)c(F)c(F)c1Nc1ccc(I)cc1F (stereo not given) | 4.57 | 4.88 |
| O=C1c2ccc(Nc3ccc(F)cc3F)cc2CCc2ccc(OC[C@H](O)CO)cc21 [Skepinone-L] | 5.02 |  |
| Cc1cc(C(=O)NOCCO)c(Nc2ccc(I)cc2F)n(C)c1=O | 3.96 |  |
| CCOc1cc(C(=O)N2CCC(N3CCN(C)CC3)CC2)ccc1Nc1ncc2c(n1)N(C1CCCC1)c1ccccc1C(=O)N2C | 4.02 | 4.25 |
| O=C(Nc1ccc(CN2CCOCC2)cc1)c1ccc(-c2cccc(Cl)c2)o1 | 4.9 | 5.54 |
| Cc1c(F)cc(C(=O)NC2CC2)cc1-c1ccc(C(=O)NCC(C)(C)C)cn1 [Losmapimod] | 5.21 |  |
| Cc1c(NC(=O)OC[C@@H]2COCCN2)cn2ncnc(Nc3ccc4c(cnn4Cc4cccc(F)c4)c3)c12 | 2.91 | 3.71 |
| CNC(=O)CN1CCC(Oc2cc3c(Nc4cccc(Cl)c4F)ncnc3cc2OC)CC1 [AZD8931 (Sapitinib)] | 4.29 | 4.25 |
| COc1cc2c(Nc3ccc(NC(=O)c4ccccc4)cc3)ncnc2cc1OCCCN1CCOCC1 | 3.69 | 4.58 |
| Nc1nc(N)c2nc(-c3cccc(O)c3)c(-c3cccc(O)c3)nc2n1 | 4.24 | 3.38 |
| NC(=O)c1cccc(-c2cc(Nc3ccc(OC(F)(F)F)cc3)ncn2)c1 | 5.14 | 3.76 |
| Cc1cnc(Nc2ccc(F)cc2Cl)nc1-c1c[nH]c(C(=O)N[C@H](CO)c2cccc(Cl)c2)c1 | 3.69 | 4.58 |
| COc1cc2c(Oc3ccc(NC(=O)C4(C(=O)Nc5ccc(F)cc5)CC4)cc3F)ccnc2cc1OCCCN1CCOCC1 | 3.24 | 3.38 |
| CC1=CC(=O)C(C(C)C)=C/C1=N/OC(=O)c1ccccc1C [Poloxin] | 4.02 | 5.25 |
| CNC(=O)c1cc(Oc2ccc(NC(=O)c3cccc(C(F)(F)F)c3)cc2)ccn1 | 3.57 | 5.54 |
| Cn1cc(C2=C(c3ccc(Cl)cc3Cl)C(=O)NC2=O)c2ccccc21 | 4.14 | 4.76 |

| Structure (SMILES) | neurite formation score (Neuro-2a [1]) | neurite formation score (Neuro-2a [2]) |
| --- | --- | --- |
| CCCCOc1c(C(=O)c2c(F)cc(C)cc2F)c[nH]c2nncc1-2 | 5.29 | 4.92 |
| CNC(=O)c1cc(COc2nnc(Nc3ccc(Cl)cc3)c3ccoc23)ccn1 [Telatinib (BAY 57-9352)] | 4.96 | 4.92 |
| Cc1csc(-c2nnc(Nc3ccc(Oc4ncccc4-c4ccnc(N)n4)cc3)c3ccccc23)c1 | 3.36 | 4.58 |
| C=CC(=O)Nc1cccc(Sc2nc(Nc3ccc(N4CCN(C)CC4)cc3)ncc2Cl)c1 | 4.91 | 4.71 |
| COc1ccc(Cl)cc1NC(=O)Nc1cc(C)nc2ccccc12 | 3.91 | 5.04 |
| CC[C@@H]1C(=O)N(C)c2cnc(Nc3ccc(C(=O)NC4CCN(C)CC4)cc3OC)nc2N1C1CCCC1 | 5.02 | 4.58 |
| CNC(=O)c1cc(Oc2ccc(NC(=O)Nc3cc(C(C)(C)C)nn3-c3ccc4ncccc4c3)c(F)c2)ccn1 [DCC-2036 (Rebastinib)] | 1.29 | 3.92 |
| COc1cc(N2CCC(N3CCN(C)CC3)CC2)ccc1Nc1ncnc(Nc2ccccc2S(=O)(=O)C(C)C)n1 | 5.24 | 4.38 |
| CCc1cc(Nc2nccc(-c3c(-c4ccc(OC)c(C(=O)Nc5c(F)cccc5F)c4)nc4ccccn34)n2)c(OC)cc1N1CCC(N2CCN(S(C)(=O)=O)CC2)CC1 | 4.91 | 4.71 |
| CCCCCCCCCCCCCCCCCC(=O)OC[C@H](CO)OC(=O)CCCCCCCCCCCCCCCCC [1,2-Distearoyl-sn-glycerol] | 4.54 | 5.42 |
| CCCCCCCCCCCCCC(=O)OC[C@H](CO)OC(=O)CCCCCCCCCCCCC [1,2-Dimyristoyl-sn-glycerol] | 4.88 | 5.08 |
| NC(=O)c1ccc2nc(-c3ccc(Oc4ccc(Cl)cc4)cc3)[nH]c2c1 | 4.63 | 5.25 |
| Cc1cccc(CC(=O)N2CCc3c2ccc(-c2cn(C)c4ncnc(N)c24)c3F)n1 | 4.21 | 4.42 |
| CC(C)(C)c1nc(-c2cccc(NS(=O)(=O)c3c(F)cccc3F)c2F)c(-c2ccnc(N)n2)s1 | 5.02 and 5.29 | 5.25 |
| CC(=O)Nc1cccc(-n2c(=O)n(C3CC3)c(=O)c3c(Nc4ccc(I)cc4F)n(C)c(=O)c(C)c32)c1 | 3.57 | 4.38 |
| CC(C)[C@H](CO)Nc1nc(Nc2cccc(Cl)c2)c2ncn(C(C)C)c2n1 [Purvalanol A] | 3.54 | 5.08 |
| Cn1cc(-c2ccc3c(c2)CCN3C(=O)Cc2cccc(C(F)(F)F)c2)c2c(N)ncnc21 | 4.36 | 5.25 |
| COc1cc2ncc(-c3ccccc3)nc2cc1OC [Tyrphostin AG 1296] | 5.24 | 5.04 |
| C=CC(=O)Nc1cccc(Oc2nc(Nc3ccc(N4CCN(C)CC4)cc3)ncc2Cl)c1 | 5.96 | 4.25 |
| Cc1cn(-c2cc(NC(=O)c3ccc(C)c(Nc4nccc(-c5cccnc5)n4)c3)cc(C(F)(F)F)c2)cn1 [Nilotinib(AMN-107)] | 4.57 | 5.21 |
| Cn1cnc(=N)c2[nH]cnc21 [3-Methyladenine] | 4.24 | 4.88 |
| O=C(O)[C@]1(Cc2cccc(Nc3nccs3)n2)CC[C@@H](Oc2cccc(Cl)c2F)CC1 | 3.69 | 3.92 |
| Nc1cccc(-c2cc3c(Oc4cccc(O)c4)ncnc3[nH]2)c1 | 1.88 | 3.75 |
| CCN1CCN(Cc2ccc(Nc3ncc(F)c(-c4cc(F)c5nc(C)n(C(C)C)c5c4)n3)nc2)CC1 | 4.57 | 3.04 |
| CC(C)[C@H](CO)Nc1nc(Nc2ccc(C(=O)O)c(Cl)c2)c2ncn(C(C)C)c2n1 [Purvalanol B] | 4.63 | 4.92 |
